Sampled rows, rich in hits. Any-hit rate of the full collection: about 1.8%.
CtBP-E1A blk: inhibitors of CtBP/E1A interaction; AlphaScreen GST-E1A/His-CtBP binding, 1536-well; hits give low values; activity change, % (concentration not given with the values); 340,000 compounds, 0.49% hits
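In 5 uL wells, 23 nL compound meets equimolar GST-E1A and His-CtBP (5X stock 125 nM each) for 2 h, 37 °C. Beads (5X, 50 ug/mL) then 1 h, 37 °C, dark.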
Six1-Eya2 blk: Six1/Eya2 interaction inhibition; Q15475+O00167; AID 651725; AlphaScreen GST-Six1/His-Eya2 binding, biochemical; hits give low values; 360,000 compounds, 0.56% hits; activity change, % (no concentration beside the values)
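Homogeneous AlphaScreen proximity assay pairing GST-Six1 with His-tagged Eya2 (added as 5X mix: 250 nM and 500 nM) in 50 mM Tris pH 8.0, 300 mM NaCl, 1 mM TCEP. Glutathione donor and nickel acceptor beads; 1 h, 37 °C, dark.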
Akt phos inh: blocks phosphorylation of Akt | activity change, % for hits at 50 µM | AID 651550 | 360,000 compounds, 0.32% hits | Neuro2A IGF-stimulated pAkt S473 HTRF, 20 min; hits give low values; in the data active = activity change below about -80%; inconclusive = mostly about -51% to -80%
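Neuro2A cells in DMEM with 0.5% FBS, overnight at 37 deg C, given compound at single 50 µM final, then IGF (6 nM final) for 20 min at 37 deg C. Lysed; phospho-Akt Ser473 by HTRF after 24 h, 665/615 ratio.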
PI5P4Ka inh: PI5P4K alpha (human) kinase inhibition | PI5P4Kalpha enzyme, ADP-Glo luminescence, 60 min; hits give low values | max response, % | P48426 | 330,000 compounds, 1.2% hits; active = max response of -50% or lower; inconclusive = between -30% and -50%; inactive = -30% or higher; also: value at the top dose of about 77 µM
Target sequence (P48426 whole entry, looked up): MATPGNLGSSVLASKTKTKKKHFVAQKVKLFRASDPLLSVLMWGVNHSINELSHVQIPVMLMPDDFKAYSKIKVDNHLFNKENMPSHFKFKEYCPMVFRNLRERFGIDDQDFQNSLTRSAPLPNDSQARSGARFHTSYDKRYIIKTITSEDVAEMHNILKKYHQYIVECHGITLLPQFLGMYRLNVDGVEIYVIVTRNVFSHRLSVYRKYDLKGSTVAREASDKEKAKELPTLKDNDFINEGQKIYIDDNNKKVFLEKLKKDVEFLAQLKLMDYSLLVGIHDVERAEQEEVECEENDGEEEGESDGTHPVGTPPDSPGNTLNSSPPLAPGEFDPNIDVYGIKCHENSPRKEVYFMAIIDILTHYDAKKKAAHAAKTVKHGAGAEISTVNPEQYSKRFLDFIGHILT
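ADP-Glo luminescence end-point after a 60 min room-temperature kinase reaction. PI5P4Kalpha and substrate in HEPES pH 7.4 buffer with EGTA, 0.1% CHAPS and 5% DMSO; ATP at 5 microM final.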
PI4K2A block: inhibitors of human PI4K2A; AID 1346378; activity change, negative = inhibition, % at 76.9 µM; purified PI4K2A, ADP-Glo luminescence, 1 h; hits give low values; Q9BTU6; 420,000 compounds, 0.13% hits; in the data active = activity change below about -50%; inconclusive = mostly about -30% to -49%
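ADP-Glo luminescence measured ADP generated by PI4K2A enzyme (4 ug/mL before mixing) with 1.2 mM PI substrate (pre-mix) and 300 microM ATP (pre-mix). Tris pH7.5 buffer with MgCl2, Triton X-100; 1 h reaction at ambient temperature.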
Large screens that a line does not name were inactive. Rule as the data show it, unless noted: active = activity change below about -65%; inconclusive = mostly about -30% to -63%; inactive = weaker than that.

CCOc1cc(/C=N/Nc2ccc(S(=O)(=O)Nc3ccccc3C(=O)O)cc2[N+](=O)[O-])cc(Cl)c1O	Six1-Eya2 blk inconclusive, PI5P4Ka inh -69
CCOc1ccc(CCNC(=O)C2CCCN(c3nn4c(=O)cc(C)nc4s3)C2)cc1OCC (configuration not stated)	none
O=C(CSc1n[nH]c(-c2ccccn2)n1)Nc1ccc(F)cc1	CtBP-E1A blk -95, Six1-Eya2 blk inconclusive
COc1cccc(/C=C2\CCc3ccccc3C2=O)c1	PI4K2A block -69 (no result: CtBP-E1A blk)
COc1ccc(CCNC(=O)COC(=O)c2cnc(C)cn2)cc1	Akt phos inh -109%
COc1cc(/C=C2\C(=N)N3N=C(S(C)(=O)=O)SC3=NC2=O)ccc1OCCOc1ccccc1C	PI5P4Ka inh -57
CC1CCN(c2ccc(-c3cccs3)nn2)CC1	PI5P4Ka inh inconclusive, PI4K2A block -57 (no result: CtBP-E1A blk)
CC(=O)/C(N=Nc1ccc(C(=O)O)cc1[N+](=O)[O-])=C(\C)O	PI5P4Ka inh -73 (no result: CtBP-E1A blk)
Cc1cc(/C=C(\C#N)C(=O)NCc2ccco2)c(C)n1-c1cccnc1	none
CN(C)c1ccc(C=c2c3ccccc3n3c2c2ccccc2[n+]3C)cc1	PI5P4Ka inh -75.0
COCCCNC(=S)N/N=C/c1ccc(N(C)C)cc1	none
CCN1N=C(c2ccccc2)Cn2c1nc1ccccc12	Akt phos inh -107%
O=C(COc1ccc(-c2ccccc2)cc1)N1CCN(C(=O)c2cccs2)CC1	Six1-Eya2 blk -74
CCN(CC)c1ccc(/C=N/Nc2ccc(C)cc2)c(O)c1	CtBP-E1A blk inconclusive, Six1-Eya2 blk inconclusive
CC1CCc2sc(C(=O)NC3CCCCC3)cc2C1 (configuration not stated)	none
Cc1ccc2c(c1)c(N=NC(N)=S)c(O)n2Cc1ccccc1	none
CCN(CC)S(=O)(=O)c1ccc(NC(=O)COC(=O)CNS(=O)(=O)/C=C/c2ccccc2)cc1	CtBP-E1A blk -81.3
COc1ccc(Cc2nnc(N/N=C/c3ccc(Br)cc3)[nH]c2=O)cc1OC	none
Cc1cc(NCc2ccccc2)nc(N2CCOCC2)n1	Akt phos inh -113%
Cn1c(=O)c2c(ncn2CC(=O)Nc2cc(S(=O)(=O)N3CCCCC3)ccc2O)n(C)c1=O	none
COc1cccc(/C=N/NC(=O)C(=O)N2CCCCCC2)c1O	CtBP-E1A blk -89, Six1-Eya2 blk -82
O=[N+]([O-])c1cc(S(=O)(=O)Nc2ccccc2)ccc1N1CCN(c2ccccc2)CC1	CtBP-E1A blk inconclusive, Six1-Eya2 blk inconclusive
Cc1nc2c(-c3ccccc3)c(C)[nH]n2c(=O)c1Cc1ccccc1	Six1-Eya2 blk inconclusive (no result: CtBP-E1A blk)
CC(C)CC(=O)NC(c1cccs1)c1ccc2cccnc2c1O (configuration not stated)	CtBP-E1A blk -88.5, Six1-Eya2 blk -81.3
CCN=c1scc(C)n1/N=C/c1ccc(O)c(O)c1O	CtBP-E1A blk inconclusive, Six1-Eya2 blk inconclusive, PI5P4Ka inh -51
CCOc1ccc(/C=C/c2nc(C#N)c(NCc3ccccc3)o2)cc1	none (no result: CtBP-E1A blk, Six1-Eya2 blk, Akt phos inh, PI5P4Ka inh)
O=C(CSCc1ccc(Cl)cc1)Nc1ccc2c(c1)OCCO2	none
Cc1ccc(C(=O)N2CCN3C(=O)c4ccccc4C23c2ccc(Cl)cc2)cc1 (configuration not stated)	none
COc1ccc(N/C=C2\CCc3ccccc3C2=O)cc1	PI5P4Ka inh inconclusive, PI4K2A block -66
CCCCn1c(N)c(N(CCC(C)C)C(=O)c2cc(-c3ccco3)nc3ccccc23)c(=O)[nH]c1=O	PI5P4Ka inh -70
CN(c1cccc(Cl)c1)S(=O)(=O)c1cccc(C(=O)Nc2nc3ccccc3[nH]2)c1	none
Cc1ccc2c(c1)c1ncnc(N3CCOCC3)c1n2C	none
CCOc1ccc(NC(=O)NC(CC)Cn2nnc3ccccc3c2=O)cc1 (configuration not stated)	none (no result: CtBP-E1A blk, Six1-Eya2 blk, Akt phos inh, PI5P4Ka inh)
Cc1ccc(S(=O)(=O)Nc2ccc3nc(C)oc3c2)cc1	none
N#CC(c1ccccc1)c1ccc2c(C(F)(F)F)cc(C(F)(F)F)nc2n1 (configuration not stated)	CtBP-E1A blk -66.1, Six1-Eya2 blk -75.4
COC(=O)Cc1cc(=O)[nH]c(Nc2nc3ccccc3o2)n1	Six1-Eya2 blk inconclusive
COc1ccc(Nc2nc(-c3cccs3)nc3ccccc23)cc1S(=O)(=O)N1CCOCC1	CtBP-E1A blk -67, Six1-Eya2 blk inconclusive
O=C(O)c1cccc(Cn2c(Cl)c(/C=N/Nc3ccccc3)sc2=O)c1	PI5P4Ka inh -63.8
CN1CCN(S(=O)(=O)c2ccc(NC(=S)NC(=O)c3ccc(Cl)cc3)cc2)CC1	Six1-Eya2 blk inconclusive, PI5P4Ka inh -51
O=c1c(O)c(-c2cc(O)c(O)c(O)c2)oc2cc(O)cc(O)c12	CtBP-E1A blk inconclusive, Six1-Eya2 blk inconclusive, PI5P4Ka inh -90
CCCCN1C(C)=CC(=C2C(=O)c3ccccc3C2=O)C=C1C	none
O=[N+]([O-])c1cc2c(c3cccnc13)COCO2	Six1-Eya2 blk inconclusive, PI5P4Ka inh -56.2
NS(=O)(=O)c1cccc(NC(=O)CSc2nc3nc(-c4cccs4)cc(C(F)(F)F)c3c(=O)[nH]2)c1	PI5P4Ka inh -55
COc1ccc2noc3c2c1C(=O)c1ccccc1-3	Six1-Eya2 blk inconclusive, PI4K2A block inconclusive
O=C(N[C@@H](CO)C(=O)NCc1ccccc1)c1ccc(C(F)(F)F)cc1	none
O=C(NCc1cccc(C(F)(F)F)c1)C1CC(c2c(Cl)cccc2Cl)=NO1 (configuration not stated)	none
O=C(Nc1nc(-c2ccccn2)cs1)c1ccc(Cl)s1	CtBP-E1A blk inconclusive, Six1-Eya2 blk inconclusive
COC(=O)C(C(=O)Nc1ncccn1)C1CCCCCC1 (configuration not stated)	none
O=c1[nH][nH]c(=S)n1C1CCCCC1	PI5P4Ka inh -69.4
Nc1nonc1-c1nc2ccccc2n1CC(=O)N/N=C/c1ccc(-c2cccc(C(=O)O)c2)o1	Six1-Eya2 blk inconclusive, PI5P4Ka inh -59.5
O=C(N/N=C/c1ccc(O)c(O)c1)N/N=C/c1ccc(O)c(O)c1	CtBP-E1A blk inconclusive, Six1-Eya2 blk inconclusive, PI5P4Ka inh -69
O=C(CCn1c(=O)sc2ccccc21)NC1=NCCS1	none (no result: PI5P4Ka inh)
O=C(NNC(=O)c1ccc(Cl)c(S(=O)(=O)Nc2ccc(Cl)cc2)c1)c1ccc(=O)[nH]c1	none
COc1ccc(CN2C(=O)c3ccc(C(=O)O)cc3C2=O)cc1	PI5P4Ka inh -62.8
CCN(CCCNc1cc2c(c(N)c1S(=O)(=O)O)C(=O)c1ccccc1C2=O)c1ccccc1	Six1-Eya2 blk -65, PI5P4Ka inh -56, PI4K2A block inconclusive
NS(=O)(=O)c1ccc(N=Nc2c(=O)[nH]n3c(=O)c4c([nH]c23)CCCC4)cc1	PI5P4Ka inh -62
Cc1ccc(C(=O)c2c(C)oc3c2C(=O)C(=O)c2ccccc2-3)cc1	CtBP-E1A blk inconclusive, PI4K2A block -63
Cc1nc2cc(-c3ccc(Cl)cc3)nn2c(C)c1CCC(=O)N1CCN(c2ccccc2)CC1	none (no result: CtBP-E1A blk, Six1-Eya2 blk, Akt phos inh, PI5P4Ka inh)
O=C(NCc1ccccn1)c1ccc(NS(=O)(=O)c2cccc([N+](=O)[O-])c2)cc1	none

High-throughput results: PubChem, National Center for Advancing Translational Sciences (NCATS)
